# Data published in PMC4336329 (PLoS ONE, 2015).
# In all, about 310,000 compounds went through this assay and about 14,000 (4.5%) showed an effect of 50% or more. The effect is printed as a negative number. Shown is part of a subset that was picked to be rich in strong results. *1 amine or outer side, *2 acyl side, *3 side chain or, on linkers, in order; H or OH if unused. Where a SMILES comes first, the peptide text is derived from it. Bridges are numbered along the chain shown (N, C = ends). [ ]: non-standard residue; d: D form. ξ: configuration not given here. hSer(Ph(2-I,4-NO2,6-CO)) = O=C([C@H](CCOc1c(I)cc([N+](=O)[O-])cc1C(=O)[*:3])N[*:1])[*:2]; ξD = NC(CC(=O)O)C(=O)O
# Molecular target: human ether-à-go-go-related gene (hERG) potassium channel (human, UniProt Q12809)
# Sequence (Q12809 whole entry, looked up): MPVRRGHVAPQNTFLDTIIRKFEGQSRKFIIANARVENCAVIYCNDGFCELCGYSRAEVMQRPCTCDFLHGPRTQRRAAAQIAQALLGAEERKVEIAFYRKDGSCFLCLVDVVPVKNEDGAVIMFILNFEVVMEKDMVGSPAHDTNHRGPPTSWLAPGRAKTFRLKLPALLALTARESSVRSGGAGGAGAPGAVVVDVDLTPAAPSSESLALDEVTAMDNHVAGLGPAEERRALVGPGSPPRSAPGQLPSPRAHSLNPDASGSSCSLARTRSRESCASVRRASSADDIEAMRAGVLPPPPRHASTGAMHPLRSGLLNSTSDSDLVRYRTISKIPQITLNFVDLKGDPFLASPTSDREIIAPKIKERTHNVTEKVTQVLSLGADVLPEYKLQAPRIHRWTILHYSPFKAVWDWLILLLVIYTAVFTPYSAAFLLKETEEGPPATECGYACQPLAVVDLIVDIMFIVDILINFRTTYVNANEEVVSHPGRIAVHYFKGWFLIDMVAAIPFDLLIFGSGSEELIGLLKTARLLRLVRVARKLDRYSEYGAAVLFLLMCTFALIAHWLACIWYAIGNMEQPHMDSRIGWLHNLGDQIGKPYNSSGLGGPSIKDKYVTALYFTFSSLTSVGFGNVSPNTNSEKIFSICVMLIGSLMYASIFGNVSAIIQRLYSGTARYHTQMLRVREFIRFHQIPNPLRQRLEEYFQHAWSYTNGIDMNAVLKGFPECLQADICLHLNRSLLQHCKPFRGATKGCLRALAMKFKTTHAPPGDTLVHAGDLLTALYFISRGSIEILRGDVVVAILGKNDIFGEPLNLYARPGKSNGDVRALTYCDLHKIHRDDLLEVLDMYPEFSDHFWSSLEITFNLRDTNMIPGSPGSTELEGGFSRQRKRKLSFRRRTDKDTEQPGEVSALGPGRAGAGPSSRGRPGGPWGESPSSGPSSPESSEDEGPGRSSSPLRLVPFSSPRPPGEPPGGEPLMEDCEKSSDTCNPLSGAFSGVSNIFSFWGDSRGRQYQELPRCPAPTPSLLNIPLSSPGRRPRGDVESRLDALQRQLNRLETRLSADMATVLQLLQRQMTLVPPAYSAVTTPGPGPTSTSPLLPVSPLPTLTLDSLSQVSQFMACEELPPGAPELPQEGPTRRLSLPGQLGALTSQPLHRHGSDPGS
# Assay: primary screen, population patch clamp on CHO cells stably expressing hERG; higher = less effect of the substance
# 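Also: peak tail current of the secondary pulse compared with the same well before compound.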
row,SMILES,"hERG current change (%, negative = inhibition) at 10uM"
1,O=S(=O)(NCc1ccccc1)NCc1ccccc1F,7.69%
2,CN(C)C1(CNC(=O)C2CCN(S(=O)(=O)c3c(Cl)cccc3Cl)CC2)CCCCC1,-67.5%
3,Cc1ccccc1-c1cnn(-c2cccc([N+](=O)[O-])c2)c1N,-56.7%
4,O=S(=O)(NCCc1ccc(F)cc1)c1cccc2cccnc12,-0.538%
5,CS(=O)(=O)c1ccc2nnn(OCC(=O)Nc3ccc(Br)cc3Br)c2c1,7.34%
6,CC(NC(=O)C(C(=O)c1cccc([N+](=O)[O-])c1)n1cc(Cl)ccc1=O)c1ccccc1 (stereo not drawn),-15%
7,COc1ccc(NC(=O)CN2CCN(c3ccccc3)CC2)cc1,1.85%
8,CCCOc1ccc(C(C(=O)OCCN(CC)CC)c2ccccc2)cc1.O=C(O)C(=O)O (stereo not drawn),-43%
9,CN1C[C@@H]2C(c3ccc(C(F)(F)F)cc3)C3(c4ccccc4)CC2(C3)[C@H]1c1ccccc1 (stereo partly drawn),-1.14%
10,CC1(C)N([O-])C(c2ccccc2)=C[N+](=O)C1(C)C,1.38%
11,Cc1ccc(C(=O)NCC2CCCN2S(=O)(=O)c2ccc(C)cc2)cc1 (stereo not drawn),-33.8%
12,c1ccc(-c2ccc(CN3C[C@@H]4C(c5ccccc5)C5(c6ccccc6)CC4(C5)[C@H]3c3ccccc3)cc2)cc1 (stereo partly drawn),-5.02%
13,CC1(CCc2ccccc2)NC(=O)N(CC(=O)N2CC(=O)Nc3ccccc32)C1=O (stereo not drawn),7.19%
14,CC(C)NC(=O)C1CCN(C2CCN(Cc3nc(C(C)C)cs3)CC2)CC1,-49.5%
15,O=C(NC1CCCc2ccccc21)c1cncc(Br)c1 (stereo not drawn),8.69%
16,CC(=O)N1C(Nc2ccc(Cl)cc2)CCN1c1ccccc1 (stereo not drawn),9.96%
17,Cc1ccc(NC(=O)CSc2nnc(CNC(=O)c3cccs3)o2)c(C)c1,6.79%
18,CCN(CC)S(=O)(=O)c1ccc(NC2CCN(Cc3ccccc3)CC2)nc1,-57.9%
19,COC(=O)c1cccc(N(CC(=O)NC2CCCC2)C(=O)CNC(=O)c2cccs2)c1,-1.26%
20,CCOC(=O)N1CCN(c2c(NC3CCN(Cc4ccccc4)CC3)c(=O)c2=O)CC1,7.18%
21,CCOC(=O)c1c(NC(=O)CSc2nnc(-c3cccnc3)o2)sc(C(C)=O)c1C,-46.1%

row,SMILES,"hERG current change (%, negative = inhibition) at 10uM"
1,COc1ccc(/C=N/NC(=O)c2ccccc2OCc2ccccc2)c(OC)c1,-53.8%
2,Cc1ccccc1N1CCN(C2CCCN(C(=O)CCC(=O)N(C)C)C2)CC1 (stereo not drawn),9.34%
3,CCOC(=O)c1ccc(NC(=S)N(CCCN2CCN(CC)CC2)Cc2ccco2)cc1,-76.5%
4,c1ccc(N2CCN(c3nnc(Cc4cccnc4)c4ccccc34)CC2)nc1,-50.1%
5,COc1ccc(-c2csc(N(CCCN3CCOCC3)C(=O)CCl)n2)cc1.Cl,3.28%
6,COc1cc(NC(C)=O)c2ncccc2c1[N+](=O)[O-],-5.4%
7,COc1ccc(OCc2n[nH]c(=S)n2-c2ccc(C)cc2)cc1,0.659%
8,O=C(/C=C/c1ccc(-c2ccccc2[N+](=O)[O-])o1)c1ccccc1,18.4%
9,Cl.O=C(Nc1ccccc1)OCC(CN1CCCCC1)OC(=O)Nc1ccccc1 (stereo not drawn),-60.1%
10,CCc1ccc(-c2nc(CN3CCC(C(=O)NCc4ccccc4OC)CC3)c(C)o2)cc1,-68.4%
11,CCOc1ccc(C(=O)NCCCCNC(=O)c2ccc(OCC)cc2)cc1,21.8%
12,COc1cc(Cl)c([C@@H]2C[C@H]3CN(c4ccccc4)C(=O)[C@]34CCCN24)cc1OC,-70.9%
13,Cc1ccc(N(C(=O)C2CCCO2)C2C=CS(=O)(=O)C2)cc1Cl (stereo not drawn),-4.44%
14,CCOC(=O)C1CCCN(c2c(N3CCN(C)CC3)c(=O)c2=O)C1 (stereo not drawn),8.41%
15,CCSc1ccc2nnc(-c3cccs3)n2n1,-34%
16,COc1cc2cc(CN(Cc3cccnc3)C(=O)Nc3ccccc3)c(=O)[nH]c2cc1OC,-21.8%
17,Cc1ccsc1C(=O)C1CCCN(Cc2ccccc2O)C1 (stereo not drawn),-48.1%
18,O=C(NCC(=O)N1CCN(c2ccccc2O)CC1)c1ccc(Br)o1,-4.93%
19,Cl.Nc1nc(N2CCCCC2)nc2ccccc12,-45.8%
20,O=C(Nc1ccn(Cc2c(F)c(F)cc(F)c2F)n1)c1ccc(COc2cc(Cl)ccc2Cl)o1,6.83%
21,COc1ccc(NC(=O)CN2CC(c3ccccc3)CC2=O)cc1OC (stereo not drawn),8.33%

row,SMILES,"hERG current change (%, negative = inhibition) at 10uM"
1,Cc1ccc(CNc2ncc(-c3ccccc3)n2C)o1.O=C(O)C(=O)O,-37%
2,Cc1c(OCC(=O)NCCN2CCOCC2)ccc2c1oc(=O)c1ccccc12,-59.6%
3,CCCCCn1nc(C)c(/C=N/NC(=O)c2ccoc2C)c1C,-43.8%
4,COc1ccc(CCNCC(O)COc2c(C)cccc2C)cc1OC.O=C(O)C(=O)O (stereo not drawn),6.84%
5,Cc1nc2c(C)cccc2c2c1CCS2,0.813%
6,"NC(=O)C(CC(=O)O)NC(=O)[C@@H]1CCOc2c(I)cc([N+](=O)[O-])cc2C(=O)N[C@@H](CCC(=O)O)C(=O)N[C@@H](CO)C(=O)N1 (stereo partly drawn) (ES[hSer(Ph(2-I,4-NO2,6-CO))][ξD]-NH2; lactam N-3)",-5.73%
7,CCC(=O)Nc1sc2c(c1C#N)CCCCC2,0.0585%
8,CC(=O)c1ccc(N2CCN(CC(=O)Nc3ccccc3C(=O)NC3CC3)CC2)c(F)c1,-27.9%
9,CCOc1ccc(N(CC(=O)NC2CCCCC2)C(=O)CCC(=O)Nc2nc(C)cs2)cc1,-50.6%
10,O=C(CSc1n[nH]c(=O)n1-c1cccnc1)N1CCOCC1,12%
11,Cc1cc(C)c2sc(N(CCN(C)C)C(=O)c3c(F)cccc3F)nc2c1.Cl,-2.23%
12,O=C(N/N=C/c1cccc(Br)c1)c1ccc(Cn2cc(Br)cn2)o1,-40.9%
13,COc1ccc(NC(=O)C2CCCN(c3ncccn3)C2)cc1 (stereo not drawn),3.4%
14,CN(Cc1ccccn1)Cc1cn(Cc2ccccc2)nc1-c1ccc2c(c1)OCO2,-20.6%
15,COc1ccc(NC(=O)c2cc(S(=O)(=O)N(C)C)ccc2N2CCCC2)cc1Cl,12.7%
16,COc1ccc(Nc2nc(N3CCN(S(C)(=O)=O)CC3)nc3ccccc23)c(OC)c1,-22.7%
17,CC1(C)CC(=O)C(Sc2ccccc2)=C(O)C1,15.8%
18,COc1ccccc1N1C(=O)NC(=O)C(CCc2ccncc2)(CCc2ccncc2)C1=O,-46.6%
19,COc1ccc(/C=N/NC2=NCCCCC2)cc1,-43.7%
20,Cc1ccc2cc(CN(CC3CCCO3)C(=S)Nc3ccccc3)c(=O)[nH]c2c1 (stereo not drawn),-37%
21,CCOc1ccc(-c2csc3nc[nH]c(=O)c23)cc1,14.9%

row,SMILES,"hERG current change (%, negative = inhibition) at 10uM"
1,C=C(C)CN1CCN(S(=O)(=O)c2ccc(C)c(N(C)S(=O)(=O)c3ccc(C)cc3)c2C)CC1,-2.33%
2,COc1ccccc1N1CCN(CC(=O)Nc2ccc(C)c(F)c2)CC1,-23.1%
3,CC1CC1C(=O)OCC(=O)NC(=O)c1ccccc1 (stereo not drawn),6.93%
4,NC(=O)c1ccc[n+](CC(=O)OCCC23CC4CC(CC(C4)C2)C3)c1.[Cl-],11.8%
5,Cc1ccc(C(=O)N/C(=C\c2ccc(-c3ccccc3[N+](=O)[O-])o2)C(=O)NCCCN2CCOCC2)cc1,-61.9%
6,OC1CN=C2CCCc3c2n(c2ccc(Cl)cc32)C1 (stereo not drawn),-72.3%
7,O=[N+]([O-])c1ccc(CN2CCN(c3ncccn3)CC2)cc1,-32.2%
8,O=C(O)CCC(=O)N1CCC(n2nnc3cc(C(F)(F)F)ccc32)CC1,10.5%
9,Clc1ccc(CNCCc2ccc3c(c2)OCO3)cc1.O=C(O)C(=O)O,-56.1%
10,O=C(Nc1ccc2c(c1)C(=O)OC2)c1ccc(C(F)(F)F)cc1,17.3%
11,COc1cccc(C2=CC(c3ccc(N(C)C)cc3)n3ncnc3N2)c1 (stereo not drawn),-1.72%
12,CC1(C)Cc2nc3sc4c(N(CCO)CCO)ncnc4c3cc2CO1,3.56%
13,COc1ccc(Cl)cc1C(=O)C1CCCN(Cc2cnc(N3CCOCC3)s2)C1 (stereo not drawn),-57.6%
14,Cc1ccc(OCCCCN2CCC(C)CC2)c(Br)c1.O=C(O)C(=O)O,-63.1%
15,CC(=O)Nc1ccc(NC(=O)CSc2ccc(-c3cccs3)nn2)cc1,11.4%
16,C=CCC(=O)OCCCCCCOc1ccc(C(=O)O)cc1,-3.87%
17,COc1cccc(Nc2nc(-c3cccs3)nc3ccccc23)c1,9.19%
18,CN(C)C=NC(=O)c1ccc(N2CCN(c3ncc(C(F)(F)F)cc3Cl)CC2)cc1,7.74%
19,COCCNC(=S)N/N=C1\CC(C)CC(C)(C)C1 (stereo not drawn),6.32%
20,COc1ccc(/C=C/c2cc(-c3ccc(C)cc3)o[n+]2C)cc1.F[B-](F)(F)F,-77.1%
21,CC(NC(=S)NC1CCCCC1)c1ccc(C(C)(C)C)cc1 (stereo not drawn),10.6%
